Results published in ChEMBL document CHEMBL1961873, “Compounds: GSK PKIS; Assays: Nanosyn kinase panel” (2012).

Experiments:
[1] = target: Ribosomal protein S6 kinase alpha-6 (Homo sapiens) (UniProt Q9UK32); conditions: at 1 µM;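 further: each value is a mean inhibition of RSK4 from a GSK PKIS panel screen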
[2] = target: T1, Serine/threonine-protein kinase Sgk1 (Homo sapiens) (UniProt O00141); conditions: at 0.1 µM
T1 sequence (whole entry): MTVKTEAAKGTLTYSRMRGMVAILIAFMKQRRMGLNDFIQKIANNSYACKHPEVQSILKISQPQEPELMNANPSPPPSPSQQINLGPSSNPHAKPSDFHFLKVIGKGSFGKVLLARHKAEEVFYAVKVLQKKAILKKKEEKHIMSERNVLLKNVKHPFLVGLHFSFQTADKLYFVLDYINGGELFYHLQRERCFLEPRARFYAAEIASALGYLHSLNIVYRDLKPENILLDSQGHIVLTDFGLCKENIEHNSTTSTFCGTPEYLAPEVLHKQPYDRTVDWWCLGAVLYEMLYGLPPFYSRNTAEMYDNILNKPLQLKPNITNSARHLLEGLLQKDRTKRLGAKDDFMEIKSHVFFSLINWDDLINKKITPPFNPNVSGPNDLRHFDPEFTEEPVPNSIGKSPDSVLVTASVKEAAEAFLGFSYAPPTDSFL

[3] = target: T1, Serine/threonine-protein kinase Sgk1 (Homo sapiens); conditions: at 1 µM
[4] = target: T2, Serine/threonine-protein kinase Sgk2 (Homo sapiens) (UniProt Q9HBY8); conditions: at 0.1 µM
T2 sequence (whole entry): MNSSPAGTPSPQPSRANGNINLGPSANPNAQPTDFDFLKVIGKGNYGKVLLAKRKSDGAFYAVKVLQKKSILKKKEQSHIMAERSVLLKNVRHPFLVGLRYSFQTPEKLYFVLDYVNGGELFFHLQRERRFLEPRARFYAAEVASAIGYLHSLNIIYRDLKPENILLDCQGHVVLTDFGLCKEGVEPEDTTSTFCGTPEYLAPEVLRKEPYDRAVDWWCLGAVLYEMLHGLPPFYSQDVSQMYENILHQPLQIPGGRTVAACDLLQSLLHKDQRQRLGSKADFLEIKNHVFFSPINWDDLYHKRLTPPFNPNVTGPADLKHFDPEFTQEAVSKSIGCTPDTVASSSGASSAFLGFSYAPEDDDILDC

[5] = target: T2, Serine/threonine-protein kinase Sgk2 (Homo sapiens); conditions: at 1 µM
[6] = target: T3, Serine/threonine-protein kinase Sgk3 (Homo sapiens) (UniProt Q96BR1); conditions: at 0.1 µM
T3 sequence (whole entry): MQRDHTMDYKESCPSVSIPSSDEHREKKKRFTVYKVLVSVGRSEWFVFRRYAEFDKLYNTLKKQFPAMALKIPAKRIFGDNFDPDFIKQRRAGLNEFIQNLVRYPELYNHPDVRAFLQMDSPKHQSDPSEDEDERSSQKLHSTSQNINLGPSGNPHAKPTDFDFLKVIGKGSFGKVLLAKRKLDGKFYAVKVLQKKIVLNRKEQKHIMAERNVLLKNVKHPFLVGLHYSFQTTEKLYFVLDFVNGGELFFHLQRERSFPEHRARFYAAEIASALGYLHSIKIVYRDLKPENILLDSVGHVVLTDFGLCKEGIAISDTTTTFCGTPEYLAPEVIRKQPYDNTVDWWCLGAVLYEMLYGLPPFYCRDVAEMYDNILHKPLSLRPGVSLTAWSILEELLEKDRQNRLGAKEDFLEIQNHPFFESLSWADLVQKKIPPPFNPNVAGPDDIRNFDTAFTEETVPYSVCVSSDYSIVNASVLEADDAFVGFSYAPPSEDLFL

[7] = target: T3, Serine/threonine-protein kinase Sgk3 (Homo sapiens); conditions: at 1 µM
[8] = target: 5'-AMP-activated protein kinase catalytic subunit alpha-1 (Homo sapiens) (UniProt Q13131); conditions: at 0.1 µM
[9] = target: 5'-AMP-activated protein kinase catalytic subunit alpha-1 (Homo sapiens) (UniProt Q13131); conditions: at 1 µM
[10] = target: 5'-AMP-activated protein kinase catalytic subunit alpha-2 (Homo sapiens) (UniProt P54646); conditions: at 0.1 µM
[11] = target: 5'-AMP-activated protein kinase catalytic subunit alpha-2 (Homo sapiens) (UniProt P54646); conditions: at 1 µM
[12] = target: T4, NUAK family SNF1-like kinase 1 (Homo sapiens) (UniProt O60285); conditions: at 0.1 µM
T4 sequence (whole entry): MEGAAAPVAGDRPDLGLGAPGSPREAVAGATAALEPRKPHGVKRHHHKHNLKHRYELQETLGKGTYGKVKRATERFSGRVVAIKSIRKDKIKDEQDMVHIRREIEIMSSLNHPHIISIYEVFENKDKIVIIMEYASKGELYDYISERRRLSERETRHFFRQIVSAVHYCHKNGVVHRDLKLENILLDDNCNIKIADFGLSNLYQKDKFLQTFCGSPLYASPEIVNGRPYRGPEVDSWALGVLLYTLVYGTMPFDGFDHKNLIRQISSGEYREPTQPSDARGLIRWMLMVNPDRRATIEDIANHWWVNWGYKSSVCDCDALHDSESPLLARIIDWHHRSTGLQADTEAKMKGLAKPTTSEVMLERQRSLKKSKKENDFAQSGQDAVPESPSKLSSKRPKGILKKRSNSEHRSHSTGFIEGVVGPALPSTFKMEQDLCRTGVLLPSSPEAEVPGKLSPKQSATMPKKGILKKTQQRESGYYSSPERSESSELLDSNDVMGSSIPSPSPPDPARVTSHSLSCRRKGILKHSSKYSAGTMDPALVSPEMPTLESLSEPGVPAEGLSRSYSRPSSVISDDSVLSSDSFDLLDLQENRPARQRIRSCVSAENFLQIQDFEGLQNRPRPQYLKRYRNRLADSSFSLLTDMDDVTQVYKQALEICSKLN

[13] = target: T4, NUAK family SNF1-like kinase 1 (Homo sapiens); conditions: at 1 µM
[14] = target: T5, Serine/threonine-protein kinase BRSK1 (Homo sapiens) (UniProt Q8TDC3); conditions: at 0.1 µM
T5 sequence (whole entry): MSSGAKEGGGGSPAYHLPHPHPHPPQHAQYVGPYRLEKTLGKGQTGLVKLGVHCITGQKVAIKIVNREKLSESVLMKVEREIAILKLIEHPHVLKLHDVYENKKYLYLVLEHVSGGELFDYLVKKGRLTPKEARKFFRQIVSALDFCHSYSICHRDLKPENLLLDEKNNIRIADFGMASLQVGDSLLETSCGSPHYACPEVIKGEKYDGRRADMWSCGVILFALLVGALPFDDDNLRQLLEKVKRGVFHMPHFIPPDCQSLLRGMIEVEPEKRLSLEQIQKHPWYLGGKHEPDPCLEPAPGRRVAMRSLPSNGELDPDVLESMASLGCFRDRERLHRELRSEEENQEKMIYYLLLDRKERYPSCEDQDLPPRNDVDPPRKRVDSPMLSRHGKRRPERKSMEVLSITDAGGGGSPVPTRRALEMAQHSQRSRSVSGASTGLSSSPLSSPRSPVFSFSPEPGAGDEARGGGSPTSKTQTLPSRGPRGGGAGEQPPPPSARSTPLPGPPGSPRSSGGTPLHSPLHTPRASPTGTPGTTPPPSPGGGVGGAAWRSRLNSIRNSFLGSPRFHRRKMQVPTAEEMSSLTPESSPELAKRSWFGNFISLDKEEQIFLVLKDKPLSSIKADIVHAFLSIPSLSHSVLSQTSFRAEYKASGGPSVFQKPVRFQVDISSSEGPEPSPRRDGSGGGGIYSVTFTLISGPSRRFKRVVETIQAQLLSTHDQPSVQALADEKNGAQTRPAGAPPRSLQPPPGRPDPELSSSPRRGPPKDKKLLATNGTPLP

[15] = target: T5, Serine/threonine-protein kinase BRSK1 (Homo sapiens); conditions: at 1 µM
[16] = target: T6, Serine/threonine-protein kinase BRSK2 (Homo sapiens) (UniProt Q8IWQ3); conditions: at 0.1 µM
T6 sequence (whole entry): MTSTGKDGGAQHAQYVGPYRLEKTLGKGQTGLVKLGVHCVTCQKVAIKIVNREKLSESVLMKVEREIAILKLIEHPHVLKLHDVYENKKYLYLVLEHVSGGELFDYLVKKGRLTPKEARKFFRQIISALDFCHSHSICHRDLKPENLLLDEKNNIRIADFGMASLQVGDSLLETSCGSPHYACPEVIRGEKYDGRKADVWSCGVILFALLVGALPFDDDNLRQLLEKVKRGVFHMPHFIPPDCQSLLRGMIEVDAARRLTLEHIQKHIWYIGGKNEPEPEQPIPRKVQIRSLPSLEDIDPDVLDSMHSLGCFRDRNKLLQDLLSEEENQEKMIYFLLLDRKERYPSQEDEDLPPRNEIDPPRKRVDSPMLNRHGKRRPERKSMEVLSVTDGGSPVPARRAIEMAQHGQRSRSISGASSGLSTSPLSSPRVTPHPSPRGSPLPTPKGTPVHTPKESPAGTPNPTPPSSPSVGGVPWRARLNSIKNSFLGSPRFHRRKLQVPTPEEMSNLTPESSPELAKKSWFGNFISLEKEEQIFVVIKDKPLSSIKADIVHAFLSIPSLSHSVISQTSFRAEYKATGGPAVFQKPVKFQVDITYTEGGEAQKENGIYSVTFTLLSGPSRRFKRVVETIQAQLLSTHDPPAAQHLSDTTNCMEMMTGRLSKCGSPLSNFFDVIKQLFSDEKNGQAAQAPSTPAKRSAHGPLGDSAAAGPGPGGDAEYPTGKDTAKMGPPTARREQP

[17] = target: T6, Serine/threonine-protein kinase BRSK2 (Homo sapiens); conditions: at 1 µM
[18] = target: Calcium/calmodulin-dependent protein kinase type 1D (Homo sapiens) (UniProt Q8IU85); conditions: at 0.1 µM
[19] = target: Calcium/calmodulin-dependent protein kinase type 1D (Homo sapiens) (UniProt Q8IU85); conditions: at 1 µM
[20] = target: Calcium/calmodulin-dependent protein kinase type II subunit alpha (Homo sapiens) (UniProt Q9UQM7); conditions: at 0.1 µM;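 further: reported values are averages (mean inhibition of CAMK2A)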
Sequence of Calcium/calmodulin-dependent protein kinase type II subunit alpha (Homo sapiens) (Q9UQM7 whole entry): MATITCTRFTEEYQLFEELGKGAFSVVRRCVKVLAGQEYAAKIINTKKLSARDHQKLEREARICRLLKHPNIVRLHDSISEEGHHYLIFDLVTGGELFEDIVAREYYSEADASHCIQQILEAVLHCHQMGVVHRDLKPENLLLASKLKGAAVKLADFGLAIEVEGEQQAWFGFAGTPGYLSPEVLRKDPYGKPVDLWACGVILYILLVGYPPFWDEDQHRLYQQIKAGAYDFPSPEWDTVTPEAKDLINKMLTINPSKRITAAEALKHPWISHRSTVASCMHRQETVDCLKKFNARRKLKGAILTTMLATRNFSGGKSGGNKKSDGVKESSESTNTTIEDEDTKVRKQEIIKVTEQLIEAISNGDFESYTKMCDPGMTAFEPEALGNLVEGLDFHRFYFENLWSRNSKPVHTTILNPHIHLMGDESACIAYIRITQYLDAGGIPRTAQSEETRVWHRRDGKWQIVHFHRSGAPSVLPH

Sequence of 5'-AMP-activated protein kinase catalytic subunit alpha-1 (Homo sapiens) (Q13131 whole entry, looked up): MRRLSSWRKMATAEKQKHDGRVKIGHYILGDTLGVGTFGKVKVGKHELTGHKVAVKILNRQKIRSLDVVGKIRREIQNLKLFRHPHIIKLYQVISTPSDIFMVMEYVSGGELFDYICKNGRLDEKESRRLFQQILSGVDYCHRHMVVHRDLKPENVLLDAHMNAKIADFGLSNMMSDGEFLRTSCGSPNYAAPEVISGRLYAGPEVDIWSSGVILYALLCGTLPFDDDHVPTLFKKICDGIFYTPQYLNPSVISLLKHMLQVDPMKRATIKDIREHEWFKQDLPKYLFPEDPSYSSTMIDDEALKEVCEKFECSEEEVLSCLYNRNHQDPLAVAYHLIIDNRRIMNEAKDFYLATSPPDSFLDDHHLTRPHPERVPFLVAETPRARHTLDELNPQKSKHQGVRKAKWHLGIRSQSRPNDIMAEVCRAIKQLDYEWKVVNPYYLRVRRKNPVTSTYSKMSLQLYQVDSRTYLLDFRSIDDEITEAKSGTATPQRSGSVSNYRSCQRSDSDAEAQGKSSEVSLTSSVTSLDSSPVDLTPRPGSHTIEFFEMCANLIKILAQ
Sequence of Ribosomal protein S6 kinase alpha-6 (Homo sapiens) (Q9UK32 whole entry): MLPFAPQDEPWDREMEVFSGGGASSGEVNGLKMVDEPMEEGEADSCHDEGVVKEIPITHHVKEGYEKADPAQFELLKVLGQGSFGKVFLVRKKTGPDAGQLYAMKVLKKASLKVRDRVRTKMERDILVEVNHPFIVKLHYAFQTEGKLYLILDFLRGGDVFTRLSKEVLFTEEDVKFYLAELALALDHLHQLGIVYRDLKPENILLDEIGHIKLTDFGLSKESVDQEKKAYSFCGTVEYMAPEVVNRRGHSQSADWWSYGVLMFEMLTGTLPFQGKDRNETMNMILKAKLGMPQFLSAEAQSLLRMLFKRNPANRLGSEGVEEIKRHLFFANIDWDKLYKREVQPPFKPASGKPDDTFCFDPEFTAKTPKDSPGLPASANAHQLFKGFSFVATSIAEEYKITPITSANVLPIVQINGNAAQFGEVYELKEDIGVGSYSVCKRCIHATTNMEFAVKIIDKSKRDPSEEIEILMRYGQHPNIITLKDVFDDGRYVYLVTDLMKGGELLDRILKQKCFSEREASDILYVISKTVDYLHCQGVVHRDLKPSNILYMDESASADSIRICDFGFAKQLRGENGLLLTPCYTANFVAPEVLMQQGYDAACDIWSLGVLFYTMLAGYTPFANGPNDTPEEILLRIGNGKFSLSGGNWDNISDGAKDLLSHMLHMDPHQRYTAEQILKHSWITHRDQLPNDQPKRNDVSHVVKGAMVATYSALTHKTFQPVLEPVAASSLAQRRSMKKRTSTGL
Sequence of Calcium/calmodulin-dependent protein kinase type 1D (Homo sapiens) (Q8IU85 whole entry, looked up): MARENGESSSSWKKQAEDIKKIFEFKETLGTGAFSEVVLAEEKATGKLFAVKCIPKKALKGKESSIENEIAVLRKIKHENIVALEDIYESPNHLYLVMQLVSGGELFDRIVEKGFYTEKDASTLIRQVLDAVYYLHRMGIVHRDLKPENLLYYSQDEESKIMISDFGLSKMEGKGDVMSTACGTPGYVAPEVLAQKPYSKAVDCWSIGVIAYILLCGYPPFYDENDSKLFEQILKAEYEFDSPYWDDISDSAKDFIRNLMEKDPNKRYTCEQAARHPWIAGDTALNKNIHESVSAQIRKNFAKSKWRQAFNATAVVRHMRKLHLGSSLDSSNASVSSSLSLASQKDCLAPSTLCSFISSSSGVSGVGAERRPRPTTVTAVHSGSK
Sequence of 5'-AMP-activated protein kinase catalytic subunit alpha-2 (Homo sapiens) (P54646 whole entry, looked up): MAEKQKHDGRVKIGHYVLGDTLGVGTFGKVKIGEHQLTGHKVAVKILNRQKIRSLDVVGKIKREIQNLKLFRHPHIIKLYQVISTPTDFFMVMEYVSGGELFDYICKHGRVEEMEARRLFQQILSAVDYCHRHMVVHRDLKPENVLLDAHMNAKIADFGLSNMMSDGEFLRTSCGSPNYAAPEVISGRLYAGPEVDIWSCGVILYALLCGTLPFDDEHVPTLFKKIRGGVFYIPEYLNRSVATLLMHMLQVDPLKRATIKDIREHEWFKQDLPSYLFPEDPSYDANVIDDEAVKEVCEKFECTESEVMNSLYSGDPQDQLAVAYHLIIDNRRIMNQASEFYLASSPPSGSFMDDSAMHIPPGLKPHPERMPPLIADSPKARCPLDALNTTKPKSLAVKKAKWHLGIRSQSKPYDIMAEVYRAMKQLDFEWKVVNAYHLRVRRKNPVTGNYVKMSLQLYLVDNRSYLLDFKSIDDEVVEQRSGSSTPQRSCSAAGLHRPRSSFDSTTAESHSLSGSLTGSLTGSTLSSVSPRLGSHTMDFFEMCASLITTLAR

SMILES | inhibition [1] [%] | inhibition [2] [%] | inhibition [3] [%] | inhibition [4] [%] | inhibition [5] [%] | inhibition [6] [%] | inhibition [7] [%] | inhibition [8] [%] | inhibition [9] [%] | inhibition [10] [%] | inhibition [11] [%] | inhibition [12] [%] | inhibition [13] [%] | inhibition [14] [%] | inhibition [15] [%] | inhibition [16] [%] | inhibition [17] [%] | inhibition [18] [%] | inhibition [19] [%] | inhibition [20] [%]
COc1cccc(-n2ncc3c(N/N=C/c4ccc(C)cc4)ncnc32)c1 | 3.14 | 0.12 | 3.62 | 1.23 | 2.8 | 3.8 | 2.61 | 1.9 | 6.98 | 7.16 | 6 | 6.88 | 16.2 | 6.04 | 9.05 | 5.73 | 12.7 | 0.52 | 3.47 | 3.6
NS(=O)(=O)c1cccc(Nc2cc(-c3ccc(F)cc3)n[nH]2)c1 | 4.03 | 3.81 | 7.2 | 3.76 | 8.09 | 3.81 | 7.42 | 3.82 | 14.4 | 2.4 | 10.9 | -3.46 | 12.6 | 1.36 | 5.97 | 3.15 | 11.2 | -0.34 | -0.05 | 2.68
C[C@@H](Oc1cc(-n2cnc3ccc(OC[C@@H](O)CO)cc32)sc1C(N)=O)c1ccccc1Cl | 12.7 | 1.2 | 0.68 | 1.68 | 2.9 | -1.63 | 0.55 | 0.18 | 5.73 | 0.26 | 2.08 | 6.98 | 39.1 | 15.7 | 55.8 | 24.2 | 68.3 | -0.01 | 0.92 | -2.71
NS(=O)(=O)c1ccc(NC=C2C(=O)Nc3ccc4ncsc4c32)cc1 | 77.4 | 19.7 | 64 | 8.38 | 36.4 | 5.73 | 19.1 | 38.4 | 68.2 | 24 | 53.4 | 69.9 | 69.8 | 34.1 | 60.3 | 45.2 | 63.6 | 2.99 | 8.72 | 4.91
COC(=O)c1ccc2c(c1)C(=Cc1cc(Br)c(O)c(Br)c1)C(=O)N2 | 7.3 | 1.67 | 5.36 | 5.27 | 12.1 | 3.08 | 3.5 | 2.71 | 6.28 | 8.21 | 4.79 | -1.29 | 2.73 | 3.81 | 2.04 | 0.42 | 5.14 | 0.26 | 3.35 | 2.97
COc1cc2ncnc(Nc3ccc4c(cnn4Cc4ccccc4)c3)c2cc1OC | 1.92 | 2.26 | 1.9 | 1.23 | -1.13 | 2.62 | 1.35 | 1.38 | 3.13 | 5.92 | 3.91 | -0.12 | 2.05 | 1.23 | 1.11 | 0.79 | 4.84 | 0.22 | 1.49 | 0.08
